Compound activity as filed in PubChem.
Shown are actives, neighbours in structure and some others; about 12% of the full set was active somewhere.
BAZ2B inh = qHTS Assay for Inhibitors of BAZ2B | Bromodomain adjacent to zinc finger domain protein 2B (Homo sapiens), Q9UIF8 | AlphaScreen BAZ2B-H3K14Ac peptide displacement | Potency, µM (doses to about 114 µM), for the others: at the top dose activity change, negative = inhibition, actives largely listed as inhibitors | 360,000 compounds, 4.4% hits | AID 504333, 2011; further: on the % scale 0 is the no-effect control and ±100 the full control effect; nearly all actives have a fitted effect of over 60% in size
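AlphaScreen displacement: compounds (up to 110uM) incubated 30 min at room temperature with a preformed 50 nM BAZ2B/50 nM biotinylated H3K14Ac peptide complex in PBS pH 7.4 with Tween-20. Donor and acceptor beads at 10 ug/mL final added, 20 min light-protected before reading.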
Sfp inh = qHTS Assay for Inhibitors of Bacillus subtilis Sfp phosphopantetheinyl transferase (PPTase); Biochemical Sfp PPTase activity, qHTS; Potency, µM, inactives show largest response in the series, negative = inhibition, hits mostly inhibitors; AID 1490, 2009; 310,000 compounds, 3.5% hits;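 further: the enzyme is Sfp with the accession as filed and its product quenches rhodamine fluorescence; 0% = enzyme reaction without inhibitor and -100% = no enzyme wells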
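Fluorescence-quenching assay with 15 nM Sfp, 5 uM rhodamine-CoA and 12.5 uM BHQ-2-labelled ybbR peptide in pH 7.6 Hepes/MgCl2 buffer. Enzyme was pre-incubated with compound for 15 min at room temperature. Rate was taken from the 30-min fluorescence change (525/598 nm).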
G9a inh = qHTS Assay for Inhibitors of Histone Lysine Methyltransferase G9a; Histone-lysine N-methyltransferase EHMT2 (Homo sapiens), Q96KQ7; G9a H3K9 monomethylation, AlphaScreen, 2 h; Potency, µM (titrated, usually from 102 µM), for inactives: top-dose activity, negative = inhibition, hits mostly inhibitors; 350,000 compounds, 8.8% hits; further: on the % scale 0 is the no-effect control and ±100 the full control effect; nearly all actives have a fitted effect of over 75% in size
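AlphaScreen read-out: biotin-H3K9 peptide (500 nM) methylation by 20 nM enzyme with 20 uM SAM, 2 h at room temperature after 15 min compound preincubation; anti-monomethyl H3K9 antibody plus donor/acceptor beads, 10 min dark.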
JMJD2A Tudor inh = qHTS Assay for Inhibitors of JMJD2A-Tudor Domain; AlphaScreen JMJD2A-Tudor / H3K4me3 peptide binding; Potency, µM (top dose mostly 114 µM), inactives show top-dose activity change, negative = inhibition, most hits filed as inhibitors; 390,000 compounds, 4.4% hits; further: on the % scale 0 is the no-effect control and ±100 the full control effect; nearly all actives have a fitted effect of over 50% in size
HP1b chromo inh = HTS for Inhibitors of HP1-beta Chromodomain Interactions with Methylated Histone Tails; Chromobox protein homolog 1 (Homo sapiens), P83916; AlphaScreen HP1-beta / biotin-H3K9me3 peptide binding; Potency, µM (doses to about 114 µM), for inactives: at the top dose activity change, negative = inhibition, usual class: inhibitors; 390,000 compounds, 0.56% hits; AID 540317, 2011; further: nearly all actives have a fitted effect of over 70% in size
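HP1-beta protein (50 nM final) preincubated 30 min at room temperature with biotinylated H3(1-18)K9me3 peptide (50 nM) in PBS pH 7.4, 0.01% Tween-20, then compound added for 30 min. AlphaScreen streptavidin donor/nickel chelate acceptor beads (10 ug/mL final), 30 min dark, luminescence read.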
* marks the source's active call; other numbers are inactive results; ? = inconclusive; . = no result shown; ! = not confirmed by another sample; [ ] = another dose, or the depositor's remark. The call rests on the fitted dose curve; in most records, active means well fitted curve in the direction sought with a large enough effect; inconclusive means small, poorly fitted or top-dose-only effect, or another doubt; inactive means no such curve, though single readings can be large; an effect the other way counts as inactive or inconclusive. Potency means the concentration at half of the fitted maximal effect.

SMILES	BAZ2B inh	Sfp inh	G9a inh	JMJD2A Tudor inh	HP1b chromo inh
O=C(N/N=C/c1ccsc1)c1ccc2c(c1)OCO2	-4.3%	.	1.6%[12.7 µM]	3.0%	32.9%
COc1ccc(-c2nnc(OCc3nc4ccccc4n3C)c3ccccc23)cc1	-35.4%	3.2%	-1.5%[59 µM]	50.1µM*	2.8%
C#CCOCCOCCOCCNc1nc(N2CCN(C(=O)[C@H](Cc3ccc(O)cc3)n3cc([C@@H](N)C(C)CC)nn3)CC2)nc(N2CCN(C(=O)[C@H](CCCCN)n3cc([C@@H](N)CC(C)C)nn3)CC2)n1 (stereo not given in full)	79.4µM*	12.6%	-131.0%[59 µM]	.	.
Cc1cc(C)c[n+](-c2[nH]c(=O)sc2/C=N/N=C(\N)[S-])c1	?	25.1µM*	39.8µM*	-10.9%	6.4%
NC1(C(=O)O)CC1	.	56.2µM*	7.08µM*!	3.16µM*	27.8%
COc1ccc(N=C2SC(CC(=O)Nc3ccccc3)C(=O)N2Cc2ccccn2)cc1 (stereo not given)	?	-14.2%	50.1µM*	-33.3%	26.7%
CC(C)C[C@@H](NC(=O)C1CCC(CNC(=O)[C@H](Cc2ccccc2)NC(=O)OC(C)(C)C)CC1)C(=O)O (stereo not given in full)	1.9%	0.9%	?	28.2µM*	11.3%
CCC(=O)N1CCc2cc(-c3csc(NC(=O)c4ccco4)n3)ccc21	?	1.8%	-0.2%	-10.7%	27.8%
CCc1cc(C(=O)N2CCN(c3ccccc3OC)CC2)sc1C	-3.9%	4.2%	-6.3%	-27.7%	-11.5%
COc1cc(/C=N/NC(=S)NCCN2CCOCC2)cc(OC)c1O	-8.4%	22.4µM*	?	-26.1%	22.3%
COc1ccc(F)cc1S(=O)(=O)NCCc1c(C)[nH]c2c(Cl)cccc12	?	.	-0.7%[59 µM]	-32.6%	6.8%
O=C(Nc1ccccc1)Nc1ccc(Cl)c(S(=O)(=O)N2CCOCC2)c1	-3.8%	-3.7%	-6.5%	-14.4%	41.8%
O=C(O)c1ccc(NC(CSCc2ccc(F)cc2)C(=O)O)c([N+](=O)[O-])c1 (stereo not given)	?	19.6%	2.0%[59 µM]	-17.9%	7.6%
N=C(N)c1ccc(N=Nc2c(O)ccc3c2[nH]c2ccccc23)cc1	.	.	.	56.2µM*	70.8µM*
CC(C)(C)c1ccc(/C=N/Nc2cccc(C(=O)O)c2)cc1	-23.8%	13.1%	28.2µM*	-32.5%	15.2%
O=C(C1CCN(Cc2ccc(F)cc2)CC1)N(CCO)Cc1ccccc1	-16.1%	-3.4%	?	3.55µM*	-22.8%
CCc1ccc(/C=C2/SC(=S)N(CCCC(=O)Nc3ccccc3C(=O)O)C2=O)cc1	-27.0%	16.4%	?	50.1µM*	-8.3%
CCCNC(=O)c1cnc(Sc2ncc(C(F)(F)F)cc2Cl)n1C	50.1µM*	15.5%	17.8%	-2.5%	22.0%
C=CCn1c(-c2cccc(OC)c2OC)n[nH]c1=S	-28.9%	14.9%	20µM*	7.94µM*	31.5%
COc1ccc(S(=O)(=O)N2CCC(C(=O)NCCN3CCOCC3)CC2)cc1OC	2.5%	24.3%	4.4%	-2.8%	43.8%
COc1ccc(CNc2nc(NCc3ccc(OC)cc3)n(C(=O)c3ccncc3)n2)cc1	?	5.9%	.	?	-3.7%
CC(=O)Nc1nnc(SCC(=O)N2CCc3ccccc32)s1	1.4%	6.5%	8.3%	0.0%	28.0%
CCc1ccccc1NC(=O)COc1ccc2c(=O)c(Oc3cc(C)ccc3C)coc2c1	4.0%	44.7µM*	-18.9%	-15.2%	23.6%
CN(C)CCCN(C(=O)c1cc(Cl)sc1Cl)c1nc2cc3c(cc2s1)OCO3	?	-5.2%	50.1µM*	?	-0.3%
COc1c(C=O)c(O)cc2c1C(=O)c1ccccc1C2=O	.	?	5.01µM*	.	.
SMILES	BAZ2B inh	Sfp inh	G9a inh	JMJD2A Tudor inh	HP1b chromo inh
CCC(C)(C)C1CCc2c(sc(N)c2C(N)=O)C1 (stereo not given)	?	-26.1%	?	?	-10.6%
O=C(O)C(C(O)c1ccc([N+](=O)[O-])cc1)[n+]1ccccc1 (stereo not given)	5.0%	.	5.1%[2.33 µM]	-8.5%	24.4%
COc1ccc(CNc2nc3nc(C)c(Cl)c(=O)n3[nH]2)cc1	-18.9%	11.2%	56.2µM*	-2.9%[11.4 µM]	84.0%
O=C1C2C3C=CC(C3)C2C(=O)N1CNc1ccc(O)cc1 (stereo not given)	44.7µM*	56.2µM*	2.24µM*	.	.
COC(=O)c1cccc(N2C(=O)c3cccnc3C2=O)c1	-112.6%	-6.2%	?	44.7µM*	27.4%
CC(C)C[C@H](NC(=O)c1nc[nH]c1C(=O)N[C@@H](CCCCN)C(=O)OC(C)(C)C)C(=O)OC(C)(C)C	.	.	.	-35.2%	32.4%
Cc1ccc(OCCCCNC2CCCCC2)c(C)c1	79.4µM*	-10.0%	14.1µM*	28.2µM*	-22.2%
CCn1c(C)c(C)c2cc(C(=O)NCCN3CCCCCC3)ccc21	22.4µM*	-25.0%	50.1µM*	44.7µM*	-6.0%
CCCS(=O)(=O)NCCc1cc2c(OC)ccc(OC)c2[nH]c1=O	-0.4%	5.0%	-12.7%	-18.9%	15.6%
Cc1ccc(S(=O)(=O)N2CCN(C(=O)CSc3nc4ccccc4c(=O)[nH]3)CC2)c(C)c1	31.4%	-16.8%	?	?	10.4%
COc1cc(C2N(c3ccccc3)CCN2c2ccccc2)cc(OC)c1OC	?	-20.3%	?	?	-6.1%
COCCn1c(C)cc(/C=C2/NC(=O)N(c3cccc(Cl)c3)C2=O)c1C	-37.4%	10.6%	50.1µM*	-24.1%	7.5%
CCN1CCC(N(Cc2ccc3c(c2)OCO3)C(=O)Nc2cccc(C)c2C)CC1	3.4%	.	-1.1%[59 µM]	3.3%	29.7%
COC(=O)C(C)n1cnc2c(nnn2-c2ccccc2)c1=O (stereo not given)	-4.6%	7.9%	89.1µM*	-3.4%	31.6%
CCCCN(C)C(=O)C1CCN(Cc2cccc(OCc3ccccc3)c2)CC1	?	-20.7%	12.6µM*	39.8µM*	-7.5%
